PubChem BioAssay AID720487 (Milwaukee Institute for Drug Discovery, 2013)
The list shows a part of the results. Values without a mark were called inactive. Calls of active or inactive are those of the source.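 How the source made its calls: active means fluorescence interference ratio at or above 1.2, signal boosting, or at or below 0.8, signal quenching; inactive means ratio between 0.8 and 1.2.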

experiment: Cy5 fluorescence interference with SSB-bound oligo, artefact control for HCV NS3 helicase inhibitor project, biochemical, E. coli SSB, selected ChemBridge compounds (AID 720487);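 further: ratio of compound well signal to mean negative control signal so 1 means no effect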; settings: Cy5-dT15/E. coli SSB fluorescence interference; at 100 µM; actives lie on both sides

| Structure (SMILES) | fluorescence interference ratio |
| --- | --- |
| CCOc1ccc(C=C2C(=O)NC(=O)NC2=O)cc1Cl | 0.963 |
| CCN(CC)c1ccc(NC(=O)/C(=C\c2ccccc2)NC(C)=O)cc1 | 1.22 (active) |
| COc1ccc(C(=O)Oc2ccc3oc(=O)cc(C)c3c2)cc1OC | 0.977 |
| COc1cc(/C(O)=C(\C#N)c2nc3ccccc3n2C)cc(OC)c1OC | 0.913 |
| O=C(NC(=S)Nc1ccc(-c2nc3cc(Cl)ccc3o2)cc1)c1ccco1 | 0.991 |
| O=C1NC(=O)C(=Cc2cc([N+](=O)[O-])cc(Br)c2O)C(=O)N1 | 0.896 |
| N#Cc1c(N)nc2sc(C(=O)Nc3ccccc3)c(N)c2c1-c1ccco1 | 1.02 |
| C=CCN1C(=O)/C(=C\c2cc(OC)c(O)c([N+](=O)[O-])c2)C(=O)NC1=S | 0.902 |
| Cc1ccc(C(=O)NCCNc2ccc([N+](=O)[O-])cc2)cc1 | 0.915 |
| COc1cc(C=C2C(=O)NC(=O)NC2=O)ccc1OCCOc1ccc([N+](=O)[O-])cc1 | 0.897 |
| Cc1ccc(C(=O)C[n+]2cc(-c3ccccc3)n3c2CCCCC3)cc1 | 1.01 |
| COc1ccc(N2C(=O)C=CC2=O)c([N+](=O)[O-])c1 | 1 |
| O=c1c2c(nc3cc(-c4cccc(F)c4)[nH]n13)CCS2 | 0.862 |
| CC(C)(C)N1C(=O)NC(=O)C(=Cc2cccs2)C1=O | 0.954 |
| CCN(CC)c1ccc(C=C2C(=O)N(C)C(=O)N(C)C2=O)c(O)c1 | 1.15 |
